A selection: hits, their analogues and other compounds. The true share with any hit is near 4.1%.
MRP1 act: H69AR viability gain despite doxorubicin, primary screen, MRP-1 activator project, H69AR cells, CellTiter-Glo | viability rescue | viability increase, % at 10 µM | hit rate 0.61% among 140,000 | AID 799, 2007;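 active means viability gain under doxorubicin at or above a set limit, the compound median plus 3 SD, cut at about 4.7% in these data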;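 further: MRP-1 overexpressing cells given doxorubicin 25 µM after compound pretreatment; 18-22 h compound pretreatment then 72 h with doxorubicin before readout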
PTK2B oligo ant: antagonists of Pyk2 self-association, primary screen, Q293 cells, FERM NanoBiT luminescence, HTS | Protein-tyrosine kinase 2-beta (Homo sapiens), Q14289 | hits give low values | z-score (the deposit names both 25 µM and 10 µM) | hit rate 0.83% among 99,000;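 active means Z-score of -3 or lower, scaled per plate to the spread of control and sample wells; inactive means z-score above -3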;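 further: negative z-score means lost luminescence so less FERM oligomerization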
CD11b adhes inh: inhibitors of CD11b/CD18 adhesion to fibrinogen, primary screen, K562 cells, luminescence | AID 1497, 2009 | inhibition, % at 10 µM | ATPlite luminescence; Mn2+ added to activate the integrin | hit rate 0.54% among 93,000;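 active means primary inhibition of 50% or more at 10 µM, then 40% or more on retest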
MRP resist rev: reversal of MRP1-mediated doxorubicin resistance, primary screen, H69AR cells, doxorubicin co-treatment; differential viability (reversal), % at 10 µM; H69AR cells + 2 uM doxorubicin, CellTiter-Glo, 72 h; hit rate 0.04% among 85,000;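 active means viability drop by adding the cancer drug above about 55%, with treated viability meeting a 40% cutoff, limit read from the data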;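 further: larger differential means the compound sensitizes cells more to doxorubicin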
CD11b adhes enh: enhancers of CD11b/CD18 adhesion to fibrinogen, primary screen, K562 cells, luminescence | Integrin beta-2 (Homo sapiens) + Integrin alpha-M (Homo sapiens), P05107+P11215 | ATPlite luminescence | activation, % at 10 µM | hit rate 0.07% among 93,000;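 active means 10 µM primary screen giving 50% or more activity, confirmed by 40% or more on retest at that dose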
Cav3 T inh: Cav3.2 calcium influx blockers – cell-based, Fluo-4 calcium fluorescence, FDSS, MLSMR library, primary screen | Voltage-dependent T-type calcium channel subunit alpha-1H (Homo sapiens), O95180 | B-score at 10 µM | Cav3.2-expressing cells; hits give low values | hit rate 4% among 100,000;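 active means single-dose well whose peak fluorescence ratio is a statistical outlier from its plate by either plate-standardised score or position-corrected B-score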
Numbers stand for hits; 0 = inactive; - = no result given.

SMILES	MRP1 act	PTK2B oligo ant	CD11b adhes inh	MRP resist rev	CD11b adhes enh	Cav3 T inh
Cc1ccc(-n2c(Cc3cccs3)nnc2SCC(N)=O)cc1	0	0	0	0	0	0
CCC(C(=O)N1CCN(c2cccc(Cl)c2)CC1)c1ccccc1 (stereo unspecified)	0	0	0	0	0	-5.3
Cc1cccc(-n2ncc3c(N)ncnc32)c1	0	0	0	0	0	0
O=C(Nc1ccccc1)c1nnn(Cc2ccccc2)c1NC(=O)C(F)(F)F	0	0	0	0	0	-8.4
CC(=O)Nc1nonc1C(=O)N1CCC(C)CC1	0	0	-	0	-	0
C=C(C)CC1N(c2cccc(OC)c2)C(=O)C2C(C(=O)O)C3C=CC21O3 (stereo unspecified)	0	-	0	0	0	0
O=C1CSC(=S)N1N=C1CCCCCC1	5.9	-	0	-	0	-
CCCCCCc1nc2ccccc2c(=O)n1NC(=O)c1c(O)c2c(n(CC(C)C)c1=O)CCCC2	0	0	0	0	0	0
CCc1ccc(NC(=O)CN2CCc3ccccc3C2)cc1	0	0	0	0	0	0
COc1ccc(-n2c(Cc3cccn3C)nnc2SCC(=O)Nc2ccc(F)cc2F)cc1	0	-	0	0	0	-8.4
O=C(NCC(c1cccs1)N1CCOCC1)c1ccccc1NS(=O)(=O)c1cc([N+](=O)[O-])ccc1Cl (stereo unspecified)	0	-	85	-	0	-
c1ccc(-c2nnc(C(c3ccccc3)c3ccccc3)o2)cc1	0	-	-	-	-	-
C=CCNC(=O)c1ccc(Sc2ccccc2)c([N+](=O)[O-])c1	0	0	0	-	0	-
OC1CN=C2C=CC=CN2C1 (stereo unspecified)	0	0	0	0	0	-7.4
CCC1CCCCN1S(=O)(=O)c1ccc(C(=O)Nc2nnc(-c3ccccc3Cl)o2)cc1 (stereo unspecified)	0	0	-	0	-	-7.93
Cc1ccc(Cn2nc(C)c(NC(=O)CSc3nc4c(c(C(F)(F)F)n3)CCc3ccccc3-4)c2C)cc1	0	-	0	-	0	-
CCCc1cc(=O)[nH]c(Nc2cc(OC)ccc2OC)n1	0	0	0	0	0	0
O=C(CSC1CC(=O)N(CCc2ccccc2)C1=O)Nc1cccc(Cl)c1 (stereo unspecified)	0	-	0	-	0	-
CCN(CC)S(=O)(=O)c1cccc(-c2nnc(SCCOc3ccccc3C)o2)c1	0	0	0	-	0	-4.73
O=C(C1CCC(Cn2c(=S)[nH]c3ccccc3c2=O)CC1)N1CCN(c2ccccc2)CC1 (stereo unspecified)	-	0	-	0	-	-4.7
Cc1ccc(S(=O)(=O)/N=C2/C=C(Sc3ncn[nH]3)C(=O)c3ccccc32)c(C)c1	0	-	-	-	-	-
CC(=O)[C@@H]1[C@@H](C)N(Cc2ccccc2)C(=O)N[C@H]1c1ccccc1	-	-	-	-	-	0
Cc1cccc(NC(=O)CCC(=O)N/N=C/c2ccncc2)c1	0	-	-	-	-	-
O=c1cc(-c2ccccc2)[nH]c2[nH]n(-c3ccccc3)c(=O)c12	0	-3.75	0	0	0	0
O=C(COc1ncnc2ccccc12)Nc1cccc(S(=O)(=O)N2CCOCC2)c1	0	-	0	-	0	-
SMILES	MRP1 act	PTK2B oligo ant	CD11b adhes inh	MRP resist rev	CD11b adhes enh	Cav3 T inh
CC(C)N(C(=O)CSc1nc2ccccc2n1Cc1ccccc1F)C(C)C	0	0	-	0	-	-8.98
CCCn1c(N2CCN(CC(=O)Nc3ccc4c(c3)OCCO4)CC2)nc2ccccc21	0	0	0	0	0	-4.54
COC(=O)CCN(C1CCCCC1)S(=O)(=O)c1ccc(S(=O)(=O)NC2CCCCC2)cc1	0	0	0	0	0	-5.86
Cc1ccc(N(CCCCN2C(=O)c3ccccc3C2=O)C(=O)c2cccs2)cc1	0	0	0	-	0	-5.82
COCc1nnc(NC(=O)c2sc3ccccc3c2Cl)s1	0	0	0	0	0	0
O=C(Nc1cccc(S(=O)(=O)Nc2ccc(Cl)cc2)c1)c1ccc(Cl)nc1	0	-	0	-	0	-
CCN(CC)C(=O)CSc1nnc(-c2ccc(S(=O)(=O)N3CCCC3)cc2)o1	0	0	0	0	0	0
COc1ccc(-c2cc(C(F)(F)F)nc(SCCC(=O)NCc3ccccc3)n2)cc1	0	0	0	0	0	-5.72
O=C(N[C@@H](Cc1ccccc1)C(=O)NC1CCCCCC1)c1ccco1	0	0	0	-	0	0
COc1ccc(N(CC(=O)N2CC=C(c3ccccc3)CC2)S(=O)(=O)c2c(C)noc2C)cc1	0	-	0	0	0	0
Cc1ccc(C(c2nnnn2CC2CCCO2)N2CCN(c3cccc(C)c3C)CC2)cc1 (stereo unspecified)	0	-3.4	0	0	0	-
COc1ccc(Br)cc1C(=O)Nc1cccc(C)c1	0	0	0	0	0	0
COc1ccc(CN(C(=O)c2ccco2)c2ccc(Br)cc2)cc1OC	0	0	0	-	0	-4.55
CCOC(=O)C1=C(C)NC(C)=C(C(=O)OCC)C1c1sccc1C	0	-3.33	0	-	0	0
COc1ccc(N2C(=O)CC2(/C=C/c2ccccc2OC)C(=O)NC2CCCC2)cc1 (stereo unspecified)	0	0	-	0	-	-5.39
CC1CCC/C(=C(\C#N)c2nc(-c3cc4ccccc4oc3=O)cs2)C1 (stereo unspecified)	5.2	-	-	-	-	-
CCOC(=O)c1cc(C#N)c(Oc2cccc(C(F)(F)F)c2)nc1-c1ccccc1	0	0	0	-	0	-4.5
O=C(CN1CCc2ccccc2C1)Nc1ccc(Br)cc1	0	0	0	0	0	-4.1
O=C(Nc1cc(C(F)(F)F)ccc1N1CCOCC1)C1Cc2ccccc2CN1C(=O)c1ccco1 (stereo unspecified)	0	0	0	0	0	-8.81
CSc1nsc(SC)c1C(=O)N1CCN(S(=O)(=O)c2ccc(C)cc2)C1C(C)C (stereo unspecified)	0	0	-	0	-	-5.12
COc1cccc(OC)c1C(=O)NC(=S)N1CCN(c2ccc(C(F)(F)F)cc2[N+](=O)[O-])CC1	0	0	0	-	0	-5.5
CCOc1ccc(N=Nc2cc(C(C)C)ccc2O)cc1	0	-	-	-	-	-
CCN(CCO)c1nc(SC)nc2c1sc1nc(-c3ccco3)c3c(c12)CCC3	0	0	0	-	116.6	0
CCCCN(CC)S(=O)(=O)c1ccc(C(=O)Nc2nnc(CSC)o2)cc1	0	0	0	-	0	0
O=C(CCS(=O)(=O)c1ccc(Br)cc1)N1CCN(c2ccccc2F)CC1	0	0	0	0	0	-
Cc1ccc(CC(=O)Nc2nc3ccccc3s2)cc1	0	0	-	0	-	-6.7
CCc1nnc(NC(=O)C2CCCN2S(=O)(=O)c2ccc(F)cc2)s1 (stereo unspecified)	5.8	0	0	0	0	0
O=C(COC(=O)C1c2ccccc2Oc2ccccc21)Nc1ccc2c(c1)OCO2	0	0	0	0	0	-4.3
O=C(CSCC(=O)N1CCN(c2ccccc2)CC1)Nc1nc(-c2ccc(Cl)s2)cs1	0	-	0	0	0	-5.63
